# This is a sample that favours compounds with a hit; in the whole collection about 7.1% have one here.
# LASV entry inh: blocks Lassa virus binding or cell entry. Lassa virus pseudotyped entry inhibition, cell-based qHTS. Potency, µM (series often up to 49.2 µM), inactives show at the top dose activity change, negative = inhibition, usual class: inhibitors. 4.1% of 18,000 active. AID 720533
# Marburg entry: inhibitors of Marburg virus binding or entry into cells; 6.5% of 18,000 active; AID 720532; Marburg virus pseudotype entry/binding inhibition, cell-based; Potency, µM (highest dose often 49.2 µM), without a hit: top-dose activity change, negative = inhibition, most hits filed as inhibitors
# The depositor's hits bear a star; ? = inconclusive; / = not tested or not shown; ! = repeats disagree; [ ] = another dose, or the depositor's remark. Calls come from the whole dose curve; tested in HEK293 cells. % is set by controls: 0 for no effect and ±100 for the full control effect; potency is the fitted concentration of half-maximal effect.
SMILES,LASV entry inh,Marburg entry
Cc1cc(C)c(N(Cc2ccccc2)S(=O)(=O)c2ccc(OCCNC(=O)c3cc4ccccc4o3)cc2)c(C(=O)NO)c1,12.6µM*,5.01µM*
Cc1c(C(=O)NCC2(N3CCOCC3)CCCCCC2)cnn1-c1nccc(-c2ccccc2F)n1,-12.4%,11.2µM*
O=C(c1cccs1)N1C[C@@H](n2cc(C3CC3)nn2)[C@@H](O)C[C@@H]1c1ccccc1,23.5%,20.4%
O=C(O)c1cc(O)c2c(c1)[O][Bi][O]2,4.8%,4.5%
CC1(C)C(=O)C=C[C@@]2(C)C1=C(O)C(=O)[C@@]1(C)C2CC[C@@]2(C)C(c3ccoc3)C[C@H]3O[C@@]321 (stereo not given in full),11.2µM*,5.01µM*
c1ccc2c(c1)[nH]c1cnccc12,16.4%,11.5%
Cc1ccccc1OC[C@H](O)CO,0.4%[17.8 µM],-4.1%[17.8 µM]
N=C(N)N1Cc2ccccc2C(O)C1 (stereo not given),0.2%,13.5%
CC(CCN1CCCCc2nc(C)c(C)cc21)=NO[C@@H](C)CN1CCCCc2nc(C)c(C)cc21,/,5.6%[8.59 µM]
COc1ccc(CCN2CCC(Nc3nc4ccccc4n3Cc3ccc(F)cc3)CC2)cc1,31.6µM*!,3.98µM*
CC1CCN(CCCC(=O)c2ccc(F)cc2)CC1,-2.6%,-18.9%
CC(C)C[C@H]1COc2c(Cl)cccc2S(=O)(=O)N1C,/,12.2%
Nc1nc2c(ncn2[C@@H]2O[C@H](CO)[C@@H](O)[C@H]2O)c(=O)[nH]1,-17.1%,6.6%
COc1ccc2cc(CNCc3ccccc3C(F)(F)F)c(N3CCCC(CO)C3)nc2c1 (stereo not given),-24.9%,0.6%
OCCOCCN1CCN(C2=Nc3ccccc3Sc3ccccc32)CC1,-23.7%,-9.5%
CCCSc1cc(OC)c(CCN)cc1OC,?,22.4µM*
COC(=O)C1=C[C@@]2(c3ccc(OC)cc3[C@@H](OC)[C@@H]2C)[C@@H]2C=C[C@@H]1C2,18.1%[8.59 µM],49.7%[8.59 µM]
C[N+](C)(C)CC#CCOC(=O)Nc1cccc(Cl)c1,-12.8%,2.7%
COc1cccc([C@@H]2Oc3ccc(OC)cc3C[C@@H]2OC(=O)N[C@H]2CCCc3ccccc32)c1,-1.1%[8.59 µM],3.1%[8.59 µM]
S=c1nc[nH]c2nc[nH]c12,14.1µM*,12.6µM*
C=C[C@]1(C)C[C@@H](OC(=O)CO)[C@]2(C)[C@H](C)CC[C@]3(CCC(=O)[C@H]32)[C@@H](C)[C@@H]1O,-8.8%,0.4%
O=C(c1n[nH]c2c1CCCC2)N1CCOc2ccc(C(O)C3CCCCC3)cc2C1 (stereo not given),8.91µM*,11.2µM*
C=CCC12OC3(OC)CC1[C@H](C)[C@@H](c1ccccc1)C2[C@@]3(C)O (stereo not given in full),-1.6%[8.59 µM],0.3%[8.59 µM]
COc1cc(OC)c2c(=O)c(-c3ccccc3)c(C)oc2c1OC,1.6%,11.6%
CN(C)C1CCN(CCCOc2ccc(-c3ccc(C#N)cc3)cc2)C1 (stereo not given),?,11.2µM*
SMILES,LASV entry inh,Marburg entry
C=CC[C@@H]1C=CC(ON=C(C)CCC(=O)OC[C@H]2O[C@H](C#Cc3ccccc3)C=C[C@H]2Oc2ccc(C)cc2)[C@H](CO)O1 (stereo not given in full),-18.7%[8.59 µM],29.4%[8.59 µM]
CCCCCC(=O)N1C[C@@H](O)[C@H](n2cc(COC(=O)c3ccccc3)nn2)C[C@H]1c1ccc(Cl)cc1,-17.7%,?
C=COCCN1C=C(C(=O)OCC)C(c2ccccc2)NC1=O (stereo not given),18.0%[8.59 µM],10.0%[8.59 µM]
COc1ccccc1C1(O)CCN(CCCn2c3ccccc3c3ccccc32)CC1,?,3.98µM*
Cc1cc(=O)oc2cc(NC(=O)C(CCCCN)NC(=O)C(CC3CCCCC3)NC(=O)OCC3c4ccccc4-c4ccccc43)ccc12 (stereo not given),5.3%,22.0%
COCCN1C(=O)NC(c2ccccc2)C(C(=O)OC)=C1C (stereo not given),-4.2%[8.59 µM],8.2%[8.59 µM]
CC(=O)CCC(=O)N1CCC(n2c(C3CCCO3)nc3cc(C(F)(F)F)ccc32)CC1 (stereo not given),-0.1%,0.7%
C[C@H]1[C@@H](C(=O)N2CCCC2)CC(=NOCc2ccccc2)C(=NOCc2ccccc2)C[C@H]1c1ccccc1,/,-29.4%[8.59 µM]
O=C(Nc1cccc(Cl)c1)OCC#CCCl,-29.3%,11.2µM*
O=C(O)c1ccccc1Nc1ccc(CCc2ccc(Cl)c(Cl)c2)cc1,-23.1%,-27.5%
CC(=O)O[C@@H]1C[C@@]2(C)C(c3ccoc3)C[C@H]3O[C@]32[C@]2(C)C(=O)C(O)=C3C(C)(C)C(=O)C=C[C@]3(C)C12 (stereo not given in full),8.91µM*,8.91µM*
CC(=O)OC1C[C@@]2(C)C(c3ccoc3)OC(=O)C3O[C@@]32[C@]2(C)C(OC(C)=O)CC3C(C)(C)C(OC(C)=O)CC(OC(C)=O)[C@@]3(C)C12 (stereo not given in full),7.4%,1.7%
CC(=CCO)CCO,13.9%[8.59 µM],1.8%[8.59 µM]
CC12C=C(C=Cc3ccccc3)C(C)(C1)C(c1ccccc1)CC2=O (stereo not given),-10.9%[8.59 µM],-4.1%[8.59 µM]
CN1C(CC(=O)c2ccccc2)CCCC1CC(O)c1ccccc1 (stereo not given),-25.4%,?
COc1ccc(/C=C\C(=O)Nc2ccccc2C(=O)O)cc1OC,20µM*,39.8µM*
N=c1ccn2c(n1)OC1C(O)C(CO)OC12 (stereo not given),?,0.708µM*
CCOC(=O)c1c(C)n(C)c2ccc(O)cc12,-4.0%,5.7%
CC1=CC(=O)c2c(O)cccc2C1=O,3.16µM*,3.98µM*
O=S1(=O)CC(N2CC=CC2)CN1CCc1ccccc1 (stereo not given),17.8%,20.3%
C=C(C)[C@]12C[C@@H](C)[C@@]34OC(Cc5ccccc5)(O[C@@H]1[C@@H]3C=C(COC(=O)Cc1cc(OC)c(O)cc1I)C[C@]1(O)C(=O)C(C)=C[C@@H]41)O2,20µM*,14.1µM*
C[C@@H]1O[C@@H](O[C@H]2C[C@@H](O)[C@]3(CO)[C@@H]4C(CC[C@]3(O)C2)[C@@]2(O)CC[C@H](C3=CC(=O)OC3)[C@@]2(C)C[C@H]4O)[C@H](O)[C@H](O)[C@H]1O (stereo not given in full),0.316µM*,?
CC1=CC[C@@H](C)O[C@@]2(C1)C(=O)Nc1cccc(Br)c12,59.9%[8.59 µM],-15.4%[8.59 µM]
O=c1oc2ccccc2c(O)c1Cc1c(O)c2ccccc2oc1=O,7.94µM*!,-22.8%[17.8 µM]
Nc1nc2c(ncn2C2OC(COC(=O)c3ccccc3)C(OC(=O)c3ccccc3)C2OC(=O)c2ccccc2)c(=O)[nH]1 (stereo not given),11.2µM*,-28.0%
COC(=O)C1=C(C(=O)OC)[C@@H]2N(C)c3ccccc3[C@@]23C[C@@H](CO)N(C(=O)NC2CCCC2)C3=N1,2.4%[8.59 µM],?
COC(=O)[C@@]1(C=C2c3ccc(OC)cc3[C@@H](OC)[C@@H]2C)[C@@H]2C=CC[C@@H]21,-25.6%[8.59 µM],-11.0%[8.59 µM]
CCOC(=O)CN1C(=O)NC(c2ccccc2)C(C(C)=O)=C1C (stereo not given),-18.5%[8.59 µM],?
COC(=O)C1=C[C@@H]([C@@H](C)[C@H](OC)c2ccccc2Br)[C@@H]2OCC[C@H]12,32.5%[8.59 µM],39.8%[8.59 µM]
COc1ccc(C(CCN2CCOCC2)c2c(OC)cc(OC)c3c(-c4ccccc4)cc(=O)oc23)cc1 (stereo not given),?,22.4µM*
